uPA surface inh: inhibitors of cell surface uPA generation; cell surface uPA generation assay, qHTS; Potency, µM (top dose mostly 38.3 µM), inactives show at the highest dose activity change, negative = inhibition, most hits filed as inhibitors; hit rate 0.31% among 330,000; AID 540303; active means well fitted inhibition curve with a large enough effect; inconclusive means small, poorly fitted or top-dose-only effect; inactive means no such curve, though single readings can be large or run the other way; tested in mouse RAW 264.7 cells; further: potency means the concentration at half of the fitted maximal effect; on the % scale 0 is the no-effect control and ±100 the full control effect; nearly all actives have a fitted effect of over 55% in size
D3 antag: D3 dopamine receptor (human) antagonism; D3R cells, DiscoveRx beta-arrestin luminescence, antagonist mode; active compounds read low; max response, negative = inhibition, %; P35462; hit rate 2.5% among 360,000; in the data active means max response below about -50%; inconclusive means no clear call, values can overlap the other calls; further: on the % scale 0 is the no-effect control and ±100 the full control effect
Target sequence (P35462 whole entry, looked up): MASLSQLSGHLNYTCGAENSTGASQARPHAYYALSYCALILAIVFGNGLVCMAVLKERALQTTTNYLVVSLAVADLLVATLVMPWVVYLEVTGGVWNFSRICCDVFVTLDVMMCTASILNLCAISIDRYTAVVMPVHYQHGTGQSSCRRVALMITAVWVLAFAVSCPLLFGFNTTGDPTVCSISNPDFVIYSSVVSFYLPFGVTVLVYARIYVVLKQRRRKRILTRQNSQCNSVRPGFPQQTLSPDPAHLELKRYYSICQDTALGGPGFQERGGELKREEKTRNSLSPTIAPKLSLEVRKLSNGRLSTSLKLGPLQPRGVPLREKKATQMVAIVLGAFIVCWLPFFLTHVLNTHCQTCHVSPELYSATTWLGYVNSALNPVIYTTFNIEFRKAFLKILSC
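Cells plated overnight at 1500 cells/well, then exposed to library compounds with dopamine controls for 90 minutes at 37 degrees C. DiscoveRx reagent added for 30–60 minutes at room temperature; luminescence read, quantitative HTS format.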
D3 ag: activates the human D3 dopamine receptor; D3R DiscoveRx beta-arrestin cells, luminescence, 90 min; hit rate 0.58% among 410,000; max activation, %; P35462; in the data active means max activation above about 30%; further: 0% is about no effect
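Cells at 1500/well, incubated overnight, then treated with pinned compounds (dopamine as control) for 90 min at 37 degrees C. DiscoveRx reagent added for 30 - 60 minutes at room temperature; luminescence read.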
RGS4 inh: human RGS4 inhibition; P49798; hit rate 0.039% among 390,000; Transcreener GDP fluorescence polarization, RGS4-accelerated GTP hydrolysis; Potency, µM (highest dose often 114 µM), without a hit: at the highest dose activity change, negative = inhibition, usual class: inhibitors; AID 504845; active means well fitted inhibition curve with a large enough effect; inconclusive means small, poorly fitted or top-dose-only effect; inactive means no such curve, though single readings can be large or run the other way; further: potency means the concentration at half of the fitted maximal effect; on the % scale 0 is the no-effect control and ±100 the full control effect; nearly all actives have a fitted effect of over 75% in size
Target sequence (P49798 whole entry, looked up): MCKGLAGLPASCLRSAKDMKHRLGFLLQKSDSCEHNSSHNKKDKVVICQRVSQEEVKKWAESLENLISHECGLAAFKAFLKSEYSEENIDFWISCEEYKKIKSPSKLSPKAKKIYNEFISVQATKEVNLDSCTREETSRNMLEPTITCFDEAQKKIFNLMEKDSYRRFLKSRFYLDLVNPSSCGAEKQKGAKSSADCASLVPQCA
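MLSMR compounds (23 nl, pin-transferred) preincubated 10 min at room temperature with a 500nM (2x) first reagent, then RGS4 at 900nM (2x) plus Transcreener GDP mix added; fluorescence polarization (620/688 nm) read before and after 90 min at 30 °C.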
An asterisk follows results filed as active; ? = inconclusive; · = no result given; ! = a repeat was not active; [ ] = remark or other dose. Compounds with a hit are over-represented: about 3.1% of the library has one in this group of screens.

SMILES	uPA surface inh	D3 antag	D3 ag	RGS4 inh
c1ccc(N2CCN(Cc3nc4ccccc4[nH]3)CC2)nc1	-2%	3	0	20%
Cc1ccc2c(c1)N(C(=O)N1CCC(C(=O)NCc3cccs3)CC1)CC(C)O2 (configuration not stated)	·	·	1	-5%
Cc1ccc(OCCCCN2CCC(C)CC2)c(Br)c1	1%	-96*	-25	-21%
CCc1ccc(NC(=O)C(CC)n2nnc(C(=O)OC)c2C(=O)OC)cc1 (configuration not stated)	·	·	-12	-9%
CC(=O)Nc1nc(C)c(-c2csc(Nc3cccc([N+](=O)[O-])c3)n2)s1	-14%	-9	4	?
Cc1occc(=O)c1O	19%	-53*	1	-4%
CCOc1cc(CNCCc2ccc(S(N)(=O)=O)cc2)ccc1OCC(=O)NC1CCCCC1	-6%	-11	-16	18%
CCSc1nc2ccccc2n1C(=O)/C=C\c1ccc(OC)c(OC)c1	-12%	-54*	-4	-40%
COc1ccc(OC)c(-c2cc(C(=O)Nc3c(C)nn(Cc4ccccc4C)c3C)no2)c1	·	21	33*	2%
CCOC(=O)CSC1=C(C#N)C(=O)NC(c2ccc(OC)cc2)S1 (configuration not stated)	-1%	-58*	-4	?
CCCOc1ccc(-c2nonc2NC(=O)c2oc3ccc(C)cc3c2C)cc1OCCC	·	·	2	19%
CC(CN1c2ccccc2Sc2cccnc21)N(C)C (configuration not stated)	·	·	-17	·
CCCCC[C@H]1CN(CCCC)C(=O)[C@@H]1CC(=O)NCc1ccccc1	9%	0	34*	13%
Cc1cccc(CCNC(=O)c2nn(C)c3c2CSc2ccccc2-3)c1	·	·	3	13%
CCOC(=O)N1CCc2c(sc3c2c(=O)n(Cc2ccccc2)c(=O)n3CC(=O)Nc2ccc(F)cc2)C1	·	·	-4	-11%
O=C(C#Cc1ccccc1)c1cccc([N+](=O)[O-])c1	-14%	-56*	-8	?
O=C(NN1C(=O)c2ccccc2NC1c1ccc([N+](=O)[O-])o1)c1ccccc1 (configuration not stated)	-11%	-4	5	-3%
CC[C@@]12C(=O)N(c3cccc(Cl)c3)C(=O)N1[C@H](c1cccc(C)c1)[C@@H]1C(=O)N(Cc3ccccc3)C(=O)[C@@H]12	18%	?	2	-4%
O=[N+]([O-])c1ccc(CN2CCN(c3ccccc3)CC2)o1	2%	-25	-17	23%
COC(C[C@H](O)C[C@@H](O)COCc1ccccc1)OC	6%	-107*	-3	0%
Cn1ncc2c(N3CCN(c4ccccc4F)CC3)ncnc21	·	29	30*!	2%
COc1ccc(/C=N/NC(=O)CCn2cnc(-c3ccccc3)c2-c2ccccc2)cc1	1.1µM*	-4	3	5%[11.4 µM]
C=CC[n+]1c(-c2ccc(OC)cc2)csc1NNC(=O)Nc1ccccc1	-1%	-6	1	-39%
Clc1ccc(OCc2nc(-c3ccccn3)no2)c(Br)c1	3.5µM*	-22	-8	?
COc1ccc(/C=N/NC(=O)c2cccc(OC(F)(F)C(F)F)c2)c(OC)c1OC	-2%	3	-8	-17%
SMILES	uPA surface inh	D3 antag	D3 ag	RGS4 inh
C=CCn1cccc(/C=C/C(=O)c2ccc(C(C)(C)C)cc2)c1=S	-11%	-60*	-6	?
COc1cc(OC)cc(-c2sc3ccc(OC)cc3c2C#CC(C)(C)O)c1	14%	29	36*	16%
CCOc1ccc(C(=O)Nc2c(C(=O)c3ccc(OC)cc3)oc3ccccc23)cc1	·	·	-1	20%
COc1ccc(NS(=O)(=O)c2cc(C)ccc2OC)cc1OC	-6%	-58*	10	-16%
CCN(CC)C(=O)C1=C(C)N(Cc2ccc(OC)cc2)C(=O)C(CC(=O)NC(c2ccccc2)c2ccccc2)C1 (configuration not stated)	·	2	0	·
CCc1nc2ccc(C(=O)Nc3cc(-c4ccccc4)ccc3OC)cn2c1N(CCN(C)C)CC1CC1	·	-69*	-19	·
Cc1nn(C(=O)c2ccccc2F)c(C)c1S(=O)(=O)N1CCCCCC1	·	·	3	2%
CCn1nc(C)c(Br)c1-c1nc(CS(=O)(=O)c2ccc(F)cc2)no1	-2%	13	-2	-1%
O=C(NC(c1ccccc1)c1cnccn1)C1CCN(CCOc2ccc(Cl)cc2Cl)CC1 (configuration not stated)	·	-84*	-13	·
COc1ccc(-c2cc(-c3n[nH]c(=S)n3-c3cc(OC)ccc3OC)[nH]n2)cc1	-3%	0	-2	?
O=S(=O)(NCc1ccc(Cl)cc1)c1cnc[nH]1	0%	-12	-2	-6%
O=C(NNC(=O)c1ccc2nonc2c1)Nc1ccc(Cl)cc1	-1%	-69*	-21	6%
O=C(CCCN1CCOC(c2ccccc2)C1)c1ccc(F)cc1 (configuration not stated)	-22%	-86*	-26	14%
CCOc1ccccc1Nc1sc(C(=O)c2ccc(Cl)cc2)c(N)c1C#N	·	·	16	-35%
O=C(NN=Cc1ccc2c(c1)OCO2)C1CC1	-8%	1	-9	-19%
CCN1CCC(NC(=O)Nc2ccccc2C(=O)OC)CC1	12%	2	-4	10%
CCCN(CCC)C(=O)CSc1nc2n[nH]c(C)c2c(=N)n1-c1ccc(OC)cc1	-11%	12	2	1%
COc1ccccc1-c1cc(C(F)(F)F)nc(S(=O)(=O)CCCC(=O)N2CCCCC2C)n1 (configuration not stated)	-5%	-88*	-6	?
OC1(c2ccc(Cl)cc2)CCN(Cc2c[nH]c3ccccc23)CC1	4%	-101*	-86	23%[56.9 µM]
CC(CN(C)Cc1ccccc1)OC(=O)c1ccccc1F (configuration not stated)	8%	-10	-4	-34%
CC(C)(C)c1ccc(OCCNCc2ccccc2)cc1	-2%	-53*	-16	-13%
Cc1ccc(C(=O)NC(=S)Nc2cccc(NC(=O)c3ccccc3Cl)c2)cc1[N+](=O)[O-]	-2%	?	-15	-10%
Cc1[nH]nc(C(=O)NN=Cc2ccccc2Cl)c1N=NN(C)C	-11%	-81*	-11	?
O=C(NC1CC2CCCC(C1)N2Cc1ccc(F)cc1)c1ccc(F)cc1 (configuration not stated)	-18%	-108*	-22	-1%
O=[N+]([O-])c1cc(CN2CCCCCC2)ccc1O	-5%	?	-14	-12%
Cc1nc2c(=O)n(C)c(=O)n(C)c2nc1Cl	-22%	-51*	-21	-11%

Source: PubChem BioAssay
